Test results taken from the supplement of paper PMC4466140.

B1: unnamed (peptide)
chain: RKQRSIPLSPIVPES

target: AgAbp1; test: SPOT peptide array binding signal intensity (averaged, normalized) (arbitrary units (background-subtracted, floor 0; scale differs between SH3 domains)); higher = stronger binding of the SH3 domain to the peptide
In short: (§1)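 Spot intensities were captured after detection with anti-GST antibody, an HRP-linked anti-mouse secondary and luminol, and quantified with Genespotter. The probes were GST-fused SH3 domains from four yeast species, produced in E. coli BL21(DE3), purified on glutathione Sepharose and incubated at 10 μg/ml overnight at 4°C on cellulose-bound synthetic 15-mer peptides with cysteines replaced by serines. Binding signal is the normalized, background-subtracted spot intensity averaged over replicates, and its arbitrary units differ between domains.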

Binder | SPOT peptide array binding signal intensity
B1 | 7

target: AgBbc1; test: as above
In short: as §1

Binder | SPOT peptide array binding signal intensity
B1 | 17

target: AgBem1-D1; test: as above
In short: as §1

Binder | SPOT peptide array binding signal intensity
B1 | 77

target: AgBzz1-D1; test: as above
In short: as §1

Binder | SPOT peptide array binding signal intensity
B1 | 15.5

target: AgBzz1-D2; test: as above
In short: as §1

Binder | SPOT peptide array binding signal intensity
B1 | 32

target: AgCyk3; test: as above
In short: as §1

Binder | SPOT peptide array binding signal intensity
B1 | 2

target: AgFus1; test: as above
In short: as §1

Binder | SPOT peptide array binding signal intensity
B1 | 104

target: AgHof1; test: as above
In short: as §1

Binder | SPOT peptide array binding signal intensity
B1 | 35.5

target: AgHse1; test: as above
In short: as §1

Binder | SPOT peptide array binding signal intensity
B1 | 375

target: AgLsb1; test: as above
In short: as §1

Binder | SPOT peptide array binding signal intensity
B1 | 1.5

target: AgLsb4; test: as above
In short: as §1

Binder | SPOT peptide array binding signal intensity
B1 | 45.5

target: AgMyo5; test: as above
In short: as §1

Binder | SPOT peptide array binding signal intensity
B1 | 0.25

target: AgNbp2; test: as above
In short: as §1

Binder | SPOT peptide array binding signal intensity
B1 | 59

target: AgRvs167; test: as above
In short: as §1

Binder | SPOT peptide array binding signal intensity
B1 | 3.33

target: AgSho1; test: as above
In short: as §1

Binder | SPOT peptide array binding signal intensity
B1 | 13

target: AgSla1-D1-D2; test: as above
In short: as §1

Binder | SPOT peptide array binding signal intensity
B1 | ≤ 0

target: AgSla1-D3; test: as above
In short: as §1

Binder | SPOT peptide array binding signal intensity
B1 | 3

target: CaAbp1-D1; test: as above
In short: as §1

Binder | SPOT peptide array binding signal intensity
B1 | 236

target: CaAbp1-D2; test: as above
In short: as §1

Binder | SPOT peptide array binding signal intensity
B1 | 98.5

target: CaBbc1; test: as above
In short: as §1

Binder | SPOT peptide array binding signal intensity
B1 | 175

target: CaBem1-D1; test: as above
In short: as §1

Binder | SPOT peptide array binding signal intensity
B1 | 13

target: CaBzz1-D1; test: as above
In short: as §1

Binder | SPOT peptide array binding signal intensity
B1 | 58

target: CaBzz1-D2; test: as above
In short: as §1

Binder | SPOT peptide array binding signal intensity
B1 | 136

target: CaCyk3; test: as above
In short: as §1

Binder | SPOT peptide array binding signal intensity
B1 | 48

target: CaFus1; test: as above
In short: as §1

Binder | SPOT peptide array binding signal intensity
B1 | 368

target: CaHof1; test: as above
In short: as §1

Binder | SPOT peptide array binding signal intensity
B1 | 0.25

target: CaHse1; test: as above
In short: as §1

Binder | SPOT peptide array binding signal intensity
B1 | 12.2

target: CaLsb1; test: as above
In short: as §1

Binder | SPOT peptide array binding signal intensity
B1 | 0.5

target: CaLsb4; test: as above
In short: as §1

Binder | SPOT peptide array binding signal intensity
B1 | 64

target: CaMyo5; test: as above
In short: as §1

Binder | SPOT peptide array binding signal intensity
B1 | 3.5

target: CaNbp2; test: as above
In short: as §1

Binder | SPOT peptide array binding signal intensity
B1 | 297

target: CaRvs167; test: as above
In short: as §1

Binder | SPOT peptide array binding signal intensity
B1 | 5.17

target: CaRvs167-3; test: as above
In short: as §1

Binder | SPOT peptide array binding signal intensity
B1 | 1.25

target: CaSho1; test: as above
In short: as §1

Binder | SPOT peptide array binding signal intensity
B1 | 83

target: CaSla1-D1-D2; test: as above
In short: as §1

Binder | SPOT peptide array binding signal intensity
B1 | 15

target: CaSla1-D3; test: as above
In short: as §1

Binder | SPOT peptide array binding signal intensity
B1 | ≤ 0

target: ScAbp1; test: as above
In short: as §1

Binder | SPOT peptide array binding signal intensity
B1 | 11
